Assay results: paper PMC5540273 (PLoS ONE, 2017)

The compounds below were run on LRRK2. Details: concentration: 1 μM, replicates: in singlicate; n = 1.
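Further: KINOMEscan kinase panel screen.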

Compound | %Inh
Nc1ncnc2c1nc(-c1ccccc1)n2-c1ccccc1 [SKF-97293] | 58%
CC(=O)Nc1nc2cnc(Nc3cc(NC(=O)c4cccc(C5(C#N)CC5)c4Cl)ccc3C)nc2s1 | 0%
c1ccc(Oc2ccc(Nc3ccnc4cc(-c5ccc(CNCCN6CCOCC6)o5)ccc34)cc2)nc1 [GW567145] | 20%
Cn1cc(-c2[nH]c3cc(NC(=O)[C@H](N)C4CCCCC4)cc4c3c2C=NNC4=O)cn1 | 56%
CC(C)c1nc(-c2cccc(NS(=O)(=O)c3c(F)cccc3F)c2F)c(-c2ccnc(Nc3ccc(N4CCOCC4)nc3)n2)s1 [GSK2008607] | 0%
COc1cc(Nc2nccc(-c3c(-c4cccc(NC(=O)c5c(F)cccc5F)c4)nn4ccccc34)n2)cc(OC)c1OC [GSK323521] | 0%
COc1cc(Nc2nccc(N3CCC(NC(=O)c4cc5ccccc5s4)C3)n2)cc(OC)c1OC (stereo not shown) [GSK1379760] | 0%
Fc1ccc(-c2ncn(C3CCNCC3)c2-c2ccnc(Oc3ccc(-c4ccccc4)cc3)n2)cc1 [SB-245391] | 0%
COc1cc2c(cc1OCCN1CCNCC1)ncc1c3ccc(C#N)cc3[nH]c21 | 99.3%
Cl.Cl.NCC(NCc1ccc(-c2ccnc3[nH]ccc23)s1)c1ccccc1 (stereo not shown) [GSK1321565] | 10%
O=c1[nH]cc(-c2ccc(N3CCOCC3)cc2)c2sc(-c3cn[nH]c3)cc12 [GSK2276055] | 0%
O=C(Nc1cccc(-c2nn3ccccc3c2-c2ccnc(Nc3cccc(F)c3)n2)c1)c1c(F)ccc(F)c1Cl [GSK357952] | 32%
COC(=O)Nc1nc2cc(Oc3ccc(NC(=O)Nc4cc(C(F)(F)F)ccc4F)cn3)ccc2[nH]1.Cl.Cl [GW681170] | 22%
COCCOCCOc1cc2ncc3c4ccc(C#N)cc4[nH]c3c2cc1OC | 95.4%
c1ccc(-c2n[nH]cc2Nc2ccnc3ccccc23)nc1 [GW694077] | 78%
C[C@@H](Oc1cc(-n2cnc3cc(-c4ccnc(NCCS(C)(=O)=O)c4)ccc32)sc1C(N)=O)c1ccccc1Cl [GSK907232] | 44%
CN1CCN(CCCNc2nccc(-c3c(-c4ccc(F)cc4)nn4cc(C(F)(F)F)ccc34)n2)CC1 [GW621581] | 69%
Oc1cc(Nc2ccnc3cc(I)ccc23)ccc1F [GW552771] | 55%
COc1ccc(-c2coc3ccc(-c4nnc(SCc5ccc(OC)c(C(F)(F)F)c5)o4)cc23)cc1 | 0%

Compound | %Inh
Cl.c1ccc(-c2ccc3c(Nc4ccc5[nH]ncc5c4)ccnc3c2)nc1 [GW440137] | 0%
COc1ccc(CNC(=O)NC2CCN(c3ccnc(Nc4ccc(F)cc4)n3)CC2)cc1 [GSK1379788] | 0%
Cn1cc(-c2ccc3c(c2)CCN3C(=O)Cc2cccc(Cl)c2)c2c(N)ncnc21 [GSK2606590] | 29%
Cl.NC(=O)c1cccc(Nc2nccc(Nc3ccc(Oc4c(Cl)cccc4Cl)c(Cl)c3)n2)c1 [GW659009] | 17%
Cc1ccc(F)c(C(=O)Nc2cccc(-c3nn4ccccc4c3-c3ccnc(Nc4cccc(F)c4)n3)c2)c1F [GSK361061] | 6%
Cc1occc1-c1ncc(OC[C@@H](N)Cc2c[nH]c3ccccc23)cc1-c1ccc2[nH]nc(C)c2c1.O=C(O)C(F)(F)F [GSK682037] | 23%
Cc1cccc(Nc2nc(N[C@H]3CCNC3)ncc2C(N)=O)c1.Cl [GSK2197149] | 56%
CN(c1ccc(NC(=O)Nc2cc(C(F)(F)F)ccc2F)cc1)c1ccnc(Nc2ccc(S(N)(=O)=O)cc2)n1 [GW809893] | 72%
CNC(=O)c1ccccc1Nc1nc(Nc2ccc(N3CCOCC3)cc2)ncc1Cl.Cl [GSK1576028] | 92.7%
Cl.Cl.NCC(NC(=O)c1cc(-c2ccccc2)c(-c2ccnc3[nH]ccc23)s1)c1ccccc1 (stereo not shown) [GSK1321561] | 0%
NCCCC(NC(=O)c1cc(Br)c(-c2ccnc3[nH]ccc23)s1)c1ccccc1.O=C(O)C(F)(F)F.O=C(O)C(F)(F)F (stereo not shown) [GSK1287544] | 42%
O=C(Nc1cccc(Oc2ccc3nc(NC(=O)C4CC4)cn3n2)c1)c1ccccc1C(F)(F)F | 0%
Nc1n[nH]c2cnc(-c3ccccc3)cc12 [SB-642124] | 12%
CN1CCN(Cc2cccc(-c3ccc4c(Nc5ccc(Oc6ccccc6)cc5)ccnc4c3)c2)CC1 [GW578342] | 0%
Nc1ncc(-c2cccnc2)c2scc(-c3ccc4c(c3)CCN4C(=O)Cc3ccccc3)c12 [GSK683281] | 0%
O=C(Nc1cccc(-c2nn3ncccc3c2-c2ccnc(Nc3ccccc3)n2)c1)c1c(F)cccc1F [GSK198271] | 0%
Cl.c1ccc(-c2ccc3c(Nc4ccc5[nH]ccc5c4)ccnc3c2)nc1 [GW440138] | 0%
Cc1ccc(C(=O)Nc2ccc(Nc3ccnc4cc(-c5nccs5)ccc34)cc2O)cc1.Cl [GW494702] | 0%
